Source: publication PMC7862700, “An all-to-all approach to the identification of sequence-specific readers for epigenetic DNA modifications on cytosine”

Legend:
Assay in all cases: DAPPL (digital affinity profiling via proximity ligation, sequencing); 10 mM Tris-HCl pH 7.5, 50 mM NaCl, 1 mM DTT, 4% glycerol, room temperature, 30 min; GST-TFs on glutathione beads, 16-mer random dsDNA library, 0.1% formaldehyde crosslink after washing; high values mean tight binding
[1] = target: T1, FLI1 (Homo sapiens, UniProt Q01543 1-452); details: protein: recombinant; tags: N-terminal GST; dsDNA, one strand shown
T1 sequence: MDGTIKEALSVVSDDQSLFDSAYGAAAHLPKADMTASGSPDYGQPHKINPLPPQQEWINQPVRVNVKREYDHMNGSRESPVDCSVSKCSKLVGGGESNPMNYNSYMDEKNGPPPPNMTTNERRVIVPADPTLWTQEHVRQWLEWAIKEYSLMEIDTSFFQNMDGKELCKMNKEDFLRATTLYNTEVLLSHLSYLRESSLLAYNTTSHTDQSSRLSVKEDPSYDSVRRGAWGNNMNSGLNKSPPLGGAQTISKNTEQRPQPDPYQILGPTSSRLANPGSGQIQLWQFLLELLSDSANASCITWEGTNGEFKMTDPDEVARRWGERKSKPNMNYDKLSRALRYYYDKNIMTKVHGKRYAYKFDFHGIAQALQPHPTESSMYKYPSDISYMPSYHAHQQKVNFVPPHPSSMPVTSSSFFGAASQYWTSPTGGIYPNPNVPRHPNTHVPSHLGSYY
Method in brief: (§1)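 After expression in yeast as GST fusions, human transcription factors were bound to glutathione beads, DNA-barcoded and mixed with a tag-only sample. The pools were incubated with 200 nmole of a 16-mer random double-stranded DNA library in Tris/NaCl/DTT/glycerol buffer (30 min, room temperature), washed and crosslinked with 0.1% formaldehyde. Proximity ligation with BsaI/T4 ligase ran for 1 h at 37 °C, before PCR amplification and sequencing on an Illumina NextSeq500. Binding signal is a hexamer's read frequency for a factor divided by its frequency for the tag-only sample.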

[2] = target: T2, ELK1 (Homo sapiens, UniProt P19419 1-428); details: protein: recombinant; tags: N-terminal GST; dsDNA, one strand shown
T2 sequence: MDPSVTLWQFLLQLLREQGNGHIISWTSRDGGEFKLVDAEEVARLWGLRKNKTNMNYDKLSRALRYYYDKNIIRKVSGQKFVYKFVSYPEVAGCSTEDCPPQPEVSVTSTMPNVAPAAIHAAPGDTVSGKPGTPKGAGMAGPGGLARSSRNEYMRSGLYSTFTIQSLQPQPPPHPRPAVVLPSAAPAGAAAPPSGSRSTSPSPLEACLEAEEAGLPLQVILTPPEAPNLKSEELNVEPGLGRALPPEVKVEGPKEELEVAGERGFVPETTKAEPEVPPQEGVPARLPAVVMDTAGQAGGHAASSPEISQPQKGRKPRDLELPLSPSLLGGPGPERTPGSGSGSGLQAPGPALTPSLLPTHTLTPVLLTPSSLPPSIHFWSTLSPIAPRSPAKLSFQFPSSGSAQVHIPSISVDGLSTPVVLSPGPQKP
Method in brief: as §1

[3] = target: T3, GABPA (Homo sapiens, UniProt Q06546 1-454); details: protein: recombinant; tags: N-terminal GST; dsDNA, one strand shown
T3 sequence: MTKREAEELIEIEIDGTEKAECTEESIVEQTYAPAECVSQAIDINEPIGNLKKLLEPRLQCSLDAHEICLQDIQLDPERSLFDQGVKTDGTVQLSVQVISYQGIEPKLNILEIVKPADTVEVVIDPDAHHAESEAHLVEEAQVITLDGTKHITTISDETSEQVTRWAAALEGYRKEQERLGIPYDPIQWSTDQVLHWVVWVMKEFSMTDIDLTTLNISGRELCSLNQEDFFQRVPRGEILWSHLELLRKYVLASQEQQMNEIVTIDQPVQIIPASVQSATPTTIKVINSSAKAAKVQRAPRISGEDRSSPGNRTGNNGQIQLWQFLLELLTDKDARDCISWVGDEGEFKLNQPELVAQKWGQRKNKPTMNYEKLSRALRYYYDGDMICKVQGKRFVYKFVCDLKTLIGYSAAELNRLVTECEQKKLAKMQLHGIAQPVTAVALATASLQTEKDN
Method in brief: as §1

[4] = target: T4, ERG (Homo sapiens, UniProt P11308 1-479); details: protein: recombinant; tags: N-terminal GST; dsDNA, one strand shown
T4 sequence: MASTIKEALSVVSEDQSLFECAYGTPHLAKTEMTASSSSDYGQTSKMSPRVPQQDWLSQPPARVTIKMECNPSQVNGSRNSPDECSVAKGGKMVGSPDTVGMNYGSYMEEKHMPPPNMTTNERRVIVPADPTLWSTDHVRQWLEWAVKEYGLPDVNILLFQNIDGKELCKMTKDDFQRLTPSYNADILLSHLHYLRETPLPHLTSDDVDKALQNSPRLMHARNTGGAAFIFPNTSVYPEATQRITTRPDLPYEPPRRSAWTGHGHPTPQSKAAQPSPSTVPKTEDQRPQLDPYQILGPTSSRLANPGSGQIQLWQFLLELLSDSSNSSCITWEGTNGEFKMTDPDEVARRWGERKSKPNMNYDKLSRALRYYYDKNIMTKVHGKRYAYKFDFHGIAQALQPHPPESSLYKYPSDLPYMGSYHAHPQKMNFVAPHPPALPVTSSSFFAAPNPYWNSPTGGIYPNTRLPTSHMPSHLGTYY
Method in brief: as §1

[5] = target: ELF1 (Homo sapiens, UniProt P32519 1-619); details: protein: recombinant; tags: N-terminal GST; dsDNA, one strand shown
Method in brief: as §1

[6] = target: T5, EHF (Homo sapiens, UniProt Q9NZC4 1-300); details: protein: recombinant; tags: N-terminal GST; dsDNA, one strand shown
T5 sequence: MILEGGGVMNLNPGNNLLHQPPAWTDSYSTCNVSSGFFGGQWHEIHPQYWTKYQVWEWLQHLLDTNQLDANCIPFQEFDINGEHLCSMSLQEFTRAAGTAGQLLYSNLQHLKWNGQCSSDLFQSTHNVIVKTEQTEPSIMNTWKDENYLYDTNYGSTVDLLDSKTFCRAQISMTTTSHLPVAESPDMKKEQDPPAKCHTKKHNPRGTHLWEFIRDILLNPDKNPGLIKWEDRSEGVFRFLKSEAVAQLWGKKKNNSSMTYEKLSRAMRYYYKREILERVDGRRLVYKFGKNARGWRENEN
Method in brief: as §1

[7] = target: SPI1 (Homo sapiens, UniProt P17947 1-270); details: protein: recombinant; tags: N-terminal GST; dsDNA, one strand shown
Method in brief: as §1

[8] = target: SPIB (Homo sapiens, UniProt Q01892 1-262); details: protein: recombinant; tags: N-terminal GST; dsDNA, one strand shown
Method in brief: as §1

[9] = target: T6, ELK3 (Homo sapiens, UniProt P41970 1-407); details: protein: recombinant; tags: N-terminal GST; dsDNA, one strand shown
T6 sequence: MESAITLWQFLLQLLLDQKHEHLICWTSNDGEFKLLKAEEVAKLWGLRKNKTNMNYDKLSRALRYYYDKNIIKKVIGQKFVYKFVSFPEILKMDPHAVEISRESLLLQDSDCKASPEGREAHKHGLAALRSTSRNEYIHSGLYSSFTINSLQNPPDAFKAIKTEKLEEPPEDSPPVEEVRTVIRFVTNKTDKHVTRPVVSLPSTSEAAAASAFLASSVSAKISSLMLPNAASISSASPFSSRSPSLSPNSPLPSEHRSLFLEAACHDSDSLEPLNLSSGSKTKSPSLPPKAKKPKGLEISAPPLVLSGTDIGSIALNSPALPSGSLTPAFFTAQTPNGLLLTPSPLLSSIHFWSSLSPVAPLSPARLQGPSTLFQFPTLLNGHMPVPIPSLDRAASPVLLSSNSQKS
Method in brief: as §1

[10] = target: T7, FEV (Homo sapiens, UniProt Q99581 1-238); details: protein: recombinant; tags: N-terminal GST; dsDNA, one strand shown
T7 sequence: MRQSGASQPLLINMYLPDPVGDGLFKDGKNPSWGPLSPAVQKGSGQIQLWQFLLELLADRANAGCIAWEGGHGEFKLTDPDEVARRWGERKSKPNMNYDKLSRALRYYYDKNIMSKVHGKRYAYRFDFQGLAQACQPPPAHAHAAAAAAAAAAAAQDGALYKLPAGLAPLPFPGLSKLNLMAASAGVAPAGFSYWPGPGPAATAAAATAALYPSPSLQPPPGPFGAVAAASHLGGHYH
Method in brief: as §1

[11] = target: ETV5 (Homo sapiens, UniProt P41161 1-510); details: protein: recombinant; tags: N-terminal GST; dsDNA, one strand shown
Method in brief: as §1

[12] = target: HSF1 (Homo sapiens, UniProt Q00613 1-529); details: protein: recombinant; tags: N-terminal GST; chain copies: 3; dsDNA, one strand shown
Method in brief: as §1

[13] = target: T8, SPIC (Homo sapiens, UniProt Q8N5J4 1-248); details: protein: recombinant; tags: N-terminal GST; dsDNA, one strand shown
T8 sequence: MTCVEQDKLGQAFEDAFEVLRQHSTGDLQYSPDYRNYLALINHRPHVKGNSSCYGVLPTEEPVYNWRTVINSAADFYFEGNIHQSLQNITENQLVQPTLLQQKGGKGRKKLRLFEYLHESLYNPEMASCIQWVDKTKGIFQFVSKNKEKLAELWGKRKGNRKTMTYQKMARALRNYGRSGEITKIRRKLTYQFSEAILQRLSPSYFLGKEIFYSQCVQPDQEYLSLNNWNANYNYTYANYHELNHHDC
Method in brief: as §1

[14] = target: ELF4 (Homo sapiens, UniProt Q99607 1-663); details: protein: recombinant; tags: N-terminal GST; dsDNA, one strand shown
Method in brief: as §1

[15] = target: T9, ELK4 (Homo sapiens, UniProt P28324-2 1-405); details: protein: recombinant; tags: N-terminal GST; dsDNA, one strand shown
T9 sequence: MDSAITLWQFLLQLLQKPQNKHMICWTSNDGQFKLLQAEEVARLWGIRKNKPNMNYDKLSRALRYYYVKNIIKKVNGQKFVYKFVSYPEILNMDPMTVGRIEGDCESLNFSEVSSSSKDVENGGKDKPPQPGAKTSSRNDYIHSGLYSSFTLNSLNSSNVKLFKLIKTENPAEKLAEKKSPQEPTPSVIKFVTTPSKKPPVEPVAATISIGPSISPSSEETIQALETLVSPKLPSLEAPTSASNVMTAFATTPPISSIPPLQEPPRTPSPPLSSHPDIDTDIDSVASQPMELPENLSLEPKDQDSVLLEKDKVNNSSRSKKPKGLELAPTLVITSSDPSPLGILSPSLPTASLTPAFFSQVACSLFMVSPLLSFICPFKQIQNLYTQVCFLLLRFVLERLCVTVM
Method in brief: as §1

[16] = target: T10, ETV2 (Homo sapiens, UniProt O00321 1-342); details: protein: recombinant; tags: N-terminal GST; dsDNA, one strand shown
T10 sequence: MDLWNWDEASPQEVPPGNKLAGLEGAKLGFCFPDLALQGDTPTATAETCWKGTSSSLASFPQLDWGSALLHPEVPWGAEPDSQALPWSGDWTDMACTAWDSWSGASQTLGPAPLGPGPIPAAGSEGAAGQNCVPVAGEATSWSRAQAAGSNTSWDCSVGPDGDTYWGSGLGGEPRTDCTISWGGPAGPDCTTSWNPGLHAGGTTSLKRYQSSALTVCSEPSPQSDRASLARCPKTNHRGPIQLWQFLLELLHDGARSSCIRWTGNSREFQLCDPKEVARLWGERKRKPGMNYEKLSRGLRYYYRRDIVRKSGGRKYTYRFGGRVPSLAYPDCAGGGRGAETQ
Method in brief: as §1

[17] = target: T11, ELF3 (Homo sapiens, UniProt P78545 1-371); details: protein: recombinant; tags: N-terminal GST; dsDNA, one strand shown
T11 sequence: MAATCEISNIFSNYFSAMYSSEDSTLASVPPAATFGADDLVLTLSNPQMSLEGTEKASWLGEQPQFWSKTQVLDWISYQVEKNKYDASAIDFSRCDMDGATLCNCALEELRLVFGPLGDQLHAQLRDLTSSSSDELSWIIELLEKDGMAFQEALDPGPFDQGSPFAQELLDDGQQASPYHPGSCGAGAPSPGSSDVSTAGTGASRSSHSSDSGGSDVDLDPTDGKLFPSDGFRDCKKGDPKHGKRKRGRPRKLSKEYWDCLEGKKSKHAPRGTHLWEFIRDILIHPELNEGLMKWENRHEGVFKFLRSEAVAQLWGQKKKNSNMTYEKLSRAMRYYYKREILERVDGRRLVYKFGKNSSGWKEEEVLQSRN
Method in brief: as §1

[18] = target: CRX (Homo sapiens, UniProt O43186 1-299); details: protein: recombinant; tags: N-terminal GST; dsDNA, one strand shown
Method in brief: as §1

[19] = target: ETV1 (Homo sapiens, UniProt P50549 1-477); details: protein: recombinant; tags: N-terminal GST; dsDNA, one strand shown
Method in brief: as §1

Sequence of ETV1 (P50549 whole entry): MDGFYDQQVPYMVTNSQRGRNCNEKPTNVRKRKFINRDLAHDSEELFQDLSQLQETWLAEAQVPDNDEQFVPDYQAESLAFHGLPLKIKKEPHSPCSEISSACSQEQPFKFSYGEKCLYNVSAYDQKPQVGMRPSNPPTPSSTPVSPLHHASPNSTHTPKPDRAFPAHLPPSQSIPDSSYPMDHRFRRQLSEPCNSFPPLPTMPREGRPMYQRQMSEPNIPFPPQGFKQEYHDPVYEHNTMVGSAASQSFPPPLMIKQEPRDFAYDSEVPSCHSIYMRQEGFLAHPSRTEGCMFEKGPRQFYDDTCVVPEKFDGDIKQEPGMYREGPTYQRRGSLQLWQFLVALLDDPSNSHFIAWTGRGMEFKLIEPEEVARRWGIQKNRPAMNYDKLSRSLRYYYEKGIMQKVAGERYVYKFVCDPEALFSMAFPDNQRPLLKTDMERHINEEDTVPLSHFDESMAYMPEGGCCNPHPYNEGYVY
Sequence of ELF4 (Q99607 whole entry): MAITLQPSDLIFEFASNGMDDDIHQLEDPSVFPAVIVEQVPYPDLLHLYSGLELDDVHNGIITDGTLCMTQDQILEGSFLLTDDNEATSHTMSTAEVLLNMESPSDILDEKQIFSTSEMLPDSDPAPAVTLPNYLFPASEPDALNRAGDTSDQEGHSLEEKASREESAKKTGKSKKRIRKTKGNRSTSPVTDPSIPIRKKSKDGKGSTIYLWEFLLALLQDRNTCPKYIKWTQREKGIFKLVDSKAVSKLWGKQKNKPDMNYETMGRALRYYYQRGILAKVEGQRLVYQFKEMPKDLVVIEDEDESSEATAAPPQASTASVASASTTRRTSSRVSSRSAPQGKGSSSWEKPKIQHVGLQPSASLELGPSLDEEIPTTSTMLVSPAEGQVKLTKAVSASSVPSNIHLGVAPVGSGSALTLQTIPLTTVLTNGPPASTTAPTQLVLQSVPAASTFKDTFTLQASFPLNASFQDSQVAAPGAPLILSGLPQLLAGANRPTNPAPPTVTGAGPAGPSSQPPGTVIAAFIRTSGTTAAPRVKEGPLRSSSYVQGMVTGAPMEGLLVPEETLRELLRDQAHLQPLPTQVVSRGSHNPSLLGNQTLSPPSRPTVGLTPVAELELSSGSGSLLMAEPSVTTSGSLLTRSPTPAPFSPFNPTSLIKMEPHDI
Sequence of SPIB (Q01892 whole entry): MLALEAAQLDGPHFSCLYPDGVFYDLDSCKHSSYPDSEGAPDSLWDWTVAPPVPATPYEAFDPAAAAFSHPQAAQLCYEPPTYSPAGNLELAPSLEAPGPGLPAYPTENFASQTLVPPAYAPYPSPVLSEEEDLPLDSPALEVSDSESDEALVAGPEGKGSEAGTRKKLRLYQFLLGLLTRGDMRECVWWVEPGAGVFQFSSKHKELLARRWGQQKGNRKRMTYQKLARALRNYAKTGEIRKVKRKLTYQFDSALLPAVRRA
Sequence of HSF1 (Q00613 whole entry): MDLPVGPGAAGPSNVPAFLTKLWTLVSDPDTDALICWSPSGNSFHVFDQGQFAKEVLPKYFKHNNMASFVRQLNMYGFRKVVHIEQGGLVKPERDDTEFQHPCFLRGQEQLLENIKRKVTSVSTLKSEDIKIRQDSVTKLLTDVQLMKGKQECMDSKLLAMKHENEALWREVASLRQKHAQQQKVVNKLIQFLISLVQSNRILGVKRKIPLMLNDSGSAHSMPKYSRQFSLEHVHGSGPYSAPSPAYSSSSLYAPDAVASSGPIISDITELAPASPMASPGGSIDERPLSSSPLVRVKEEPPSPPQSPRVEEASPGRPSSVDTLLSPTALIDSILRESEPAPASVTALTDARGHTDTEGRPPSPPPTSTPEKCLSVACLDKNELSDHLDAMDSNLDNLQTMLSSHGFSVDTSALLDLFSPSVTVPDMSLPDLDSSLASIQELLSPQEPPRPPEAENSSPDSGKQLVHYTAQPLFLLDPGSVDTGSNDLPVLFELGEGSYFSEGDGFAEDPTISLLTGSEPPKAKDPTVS
Sequence of ELF1 (P32519 whole entry): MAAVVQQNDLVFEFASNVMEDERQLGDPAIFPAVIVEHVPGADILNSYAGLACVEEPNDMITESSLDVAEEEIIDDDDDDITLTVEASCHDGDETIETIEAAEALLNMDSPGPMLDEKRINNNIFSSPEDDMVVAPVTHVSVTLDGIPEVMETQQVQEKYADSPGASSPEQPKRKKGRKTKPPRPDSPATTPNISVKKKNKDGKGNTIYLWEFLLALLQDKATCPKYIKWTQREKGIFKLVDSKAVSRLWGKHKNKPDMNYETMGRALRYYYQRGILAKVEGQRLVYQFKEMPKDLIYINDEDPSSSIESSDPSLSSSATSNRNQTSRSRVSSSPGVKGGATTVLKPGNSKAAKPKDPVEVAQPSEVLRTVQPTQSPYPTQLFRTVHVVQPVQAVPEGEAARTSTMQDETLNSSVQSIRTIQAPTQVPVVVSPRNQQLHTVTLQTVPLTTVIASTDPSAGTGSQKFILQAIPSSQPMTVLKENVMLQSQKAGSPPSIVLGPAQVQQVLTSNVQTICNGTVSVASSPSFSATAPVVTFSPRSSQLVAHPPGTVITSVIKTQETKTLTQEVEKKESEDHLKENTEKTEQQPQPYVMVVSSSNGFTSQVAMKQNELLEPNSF
Sequence of CRX (O43186 whole entry): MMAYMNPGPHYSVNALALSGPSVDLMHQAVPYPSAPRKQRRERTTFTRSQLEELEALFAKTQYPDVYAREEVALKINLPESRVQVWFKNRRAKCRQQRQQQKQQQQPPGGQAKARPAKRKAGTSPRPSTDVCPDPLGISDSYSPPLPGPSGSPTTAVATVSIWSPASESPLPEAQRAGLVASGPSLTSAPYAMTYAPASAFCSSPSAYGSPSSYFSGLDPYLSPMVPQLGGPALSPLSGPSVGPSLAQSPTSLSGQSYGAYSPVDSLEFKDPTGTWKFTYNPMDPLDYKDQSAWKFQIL
Sequence of ETV5 (P41161 whole entry): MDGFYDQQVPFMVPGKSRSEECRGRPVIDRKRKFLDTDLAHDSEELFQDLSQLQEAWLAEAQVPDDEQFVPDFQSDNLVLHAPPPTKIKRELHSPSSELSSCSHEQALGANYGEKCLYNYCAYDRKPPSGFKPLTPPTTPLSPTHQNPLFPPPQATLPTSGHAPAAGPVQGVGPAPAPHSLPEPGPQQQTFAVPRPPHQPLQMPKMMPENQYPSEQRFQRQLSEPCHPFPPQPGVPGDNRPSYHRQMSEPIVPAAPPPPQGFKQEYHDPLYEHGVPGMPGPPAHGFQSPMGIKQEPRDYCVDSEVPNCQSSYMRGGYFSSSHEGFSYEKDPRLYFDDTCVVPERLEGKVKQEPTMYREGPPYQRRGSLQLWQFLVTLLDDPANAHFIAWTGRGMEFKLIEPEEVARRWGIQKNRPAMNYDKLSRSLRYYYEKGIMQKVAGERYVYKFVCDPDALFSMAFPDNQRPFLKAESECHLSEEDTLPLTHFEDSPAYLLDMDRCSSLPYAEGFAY

Sequence: AGAATT
- binding signal [1]: 1.21 fold enrichment (6-mer frequency, TF over GST control)
- binding signal [2]: 1.15 fold enrichment (6-mer frequency, TF over GST control)
- binding signal [3]: 1.11 fold enrichment (6-mer frequency, TF over GST control)
- binding signal [4]: 1.17 fold enrichment (6-mer frequency, TF over GST control)
- binding signal [5]: 1.15 fold enrichment (6-mer frequency, TF over GST control)
- binding signal [6]: 1.18 fold enrichment (6-mer frequency, TF over GST control)
- binding signal [7]: 1.22 fold enrichment (6-mer frequency, TF over GST control)
- binding signal [8]: 1.16 fold enrichment (6-mer frequency, TF over GST control)
- binding signal [9]: 1.28 fold enrichment (6-mer frequency, TF over GST control)
- binding signal [10]: 1.08 fold enrichment (6-mer frequency, TF over GST control)
- binding signal [11]: 1.13 fold enrichment (6-mer frequency, TF over GST control)
- binding signal [12]: 2.2 fold enrichment (6-mer frequency, TF over GST control)
- binding signal [13]: 1.24 fold enrichment (6-mer frequency, TF over GST control)
- binding signal [14]: 1.24 fold enrichment (6-mer frequency, TF over GST control)
- binding signal [15]: 1.2 fold enrichment (6-mer frequency, TF over GST control)
- binding signal [16]: 1.06 fold enrichment (6-mer frequency, TF over GST control)
- binding signal [17]: 1.04 fold enrichment (6-mer frequency, TF over GST control)
- binding signal [18]: 1.76 fold enrichment (6-mer frequency, TF over GST control)
- binding signal [19]: 1.16 fold enrichment (6-mer frequency, TF over GST control)
